Hit rate of the full screen: of about 240,000 compounds, about 20 (0.008%) were called active. Not shown: some 1% with an inconclusive outcome. Calls come from the whole dose curve; as a rule, active = well fitted inhibition curve with a large enough effect; inconclusive = small, poorly fitted or top-dose-only effect, or effect the other way; inactive = flat fitted curve, though single readings scatter. These entries were drawn from the full list. Peptide text beside a SMILES is read from it.
Target: Alpha-galactosidase A (Homo sapiens) (UniProt P06280)
Sequence (P06280 32-429 limits assumed): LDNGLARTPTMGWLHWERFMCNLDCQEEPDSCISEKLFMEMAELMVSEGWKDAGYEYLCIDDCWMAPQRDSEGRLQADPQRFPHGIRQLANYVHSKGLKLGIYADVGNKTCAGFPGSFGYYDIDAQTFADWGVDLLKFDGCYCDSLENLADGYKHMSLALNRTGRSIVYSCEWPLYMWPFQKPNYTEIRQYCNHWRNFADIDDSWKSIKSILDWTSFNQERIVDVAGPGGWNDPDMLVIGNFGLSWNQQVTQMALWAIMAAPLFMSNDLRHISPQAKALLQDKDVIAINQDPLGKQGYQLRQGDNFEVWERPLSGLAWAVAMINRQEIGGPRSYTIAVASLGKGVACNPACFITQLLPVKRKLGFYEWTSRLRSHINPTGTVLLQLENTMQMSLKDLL
Assay: qHTS Assay for Inhibitors and Activators of Human alpha-Galactosidase From Spleen Homogenate;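 note: 0% = enzyme with vehicle and -100% = no enzyme basal signal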
Details: 4MU-alpha-Gal fluorescence, 40 min; series mostly up to 80 µM
From the text: NIH Chemical Genomics Center [NCGC] NIH Molecular Libraries Probe Production Centers Network [MLPCN] MLPCN Grant: R03 MH084842-01 Assay Submitter (PI): Wei Zheng NCGC Assay Overview: Alpha-galactosidase is a homodimeric glycoprotein that hydrolyzes the terminal alpha-galactosyl moieties from glycolipids and glycoproteins. Deficiency of this enzyme results in Fabry Disease with progressive accumulation of globotriaosylceramide and other glycosphingolipids in vascular endothelial cells that causes renal failure, myocardial infarction and stroke, and premature death in patients. It has been reported that the improper folding and trafficking of alpha-galactosidase resulting from genetic mutations may account for a significant number of Fabry patients. […] We optimized this alpha-galactosidase assay in 1536-well plate format for identification of novel small molecule inhibitors or activators with structures other than the sugar analogs in order to develop new pharmacological chaperones. In particular, this assay is directed towards discovering compounds active in more natural setting, tissue homogenate, that may have been missed by screens of the purified enzyme under more stringent conditions.
NCGC Assay Protocol Summary: This is a fluorogenic enzyme assay with 4-methylumbelliferyl-alpha-D-galactopyranoside as the substrate and human spleen homogenate containing alpha-galactosidase as the enzyme preparation. Upon hydrolysis of this fluorogenic substrate, the resulting product, 4-methylumbelliferone (which excites at 365 nm and emits at 440 nm) can be detected by a fluorescence plate reader. Data were normalized to the controls for basal activity (without enzyme) and 100% activity (with enzyme). The AC50 values were determined from concentration-response data modeled with the standard Hill equation. Assay buffer: 50 mM citric acid (titrated with potassium phosphate to pH 5.0), 0.01% Tween-20 (pH 5.0 is an optimal condition for this enzyme assay) 1536-well assay protocol for the alpha-galactosidase from human spleen homogenate: (1) Add 2 ul/well spleen homogenate (1 ug) (2) Add 23 nL compounds in DMSO solution. The final titration was 0.5 nM to 58 uM. (3) Add 2 ul of substrate (1 mM final) (4) Incubate at 37C for 40 min (5) Add 2 ul stop solution (1M NaOH and 1M Glycine mixture, pH 10) (6) Detect the assay plate in a ViewLux plate reader (PerkinElmer) with Ex=365 nm and Em=440nm. Keywords: Alpha-galactosidase, Fabry Disease, pharmacological chaperone, chaperone therapy, high throughput screening, alpha- galactosidase inhibitor, MLSMR, MLSCN, NIH Roadmap, qHTS and NCGC

Activity change, negative = inhibition, inactive:
O=[N+]([O-])c1ccccc1S(=O)(=O)Nc1cccc2cccnc12
C=C1CCN(Cc2ccc(OC)cc2)S(=O)(=O)c2ccccc21
COc1cc(OC)c2c(c1C(CCN1CCCCC1)c1ccc(N(C)C)cc1)OC(=O)CC2c1ccc(N(C)C)cc1 (configuration not stated)
CCN(CC)S(=O)(=O)c1ccc(N(C)Cc2ccc(C(F)(F)F)cc2)nc1
CCOc1ccc(NC(=O)CN(C)CC(=O)Nc2cccc(Cl)c2C)cc1OCC
Cc1cccc(NC(=S)Nc2ccc3cn[nH]c3c2)c1
O=C(CCl)N(Cc1cccc([N+](=O)[O-])c1)c1cccc(Cl)c1
CCCCc1nn(-c2ccccc2C(F)(F)F)c(=O)n1Cc1ccc(-c2ccccc2S(=O)(=O)NC(=O)c2sccc2C)cc1
CCCCC/C=C/C=C/C=O
CC(Sc1nnc2c(n1)C1CCC2(C)C1(C)C)C(=O)Nc1ccccc1 (configuration not stated)
CO[C@@]12[C@@H](COC(N)=O)C3=C(C(=O)C(C)=C(N)C3=O)N1C[C@@H]1N[C@@H]12
O=C1CN(Cc2ccccc2)S(=O)(=O)c2ccccc21
CCOC(=O)Cn1c(=O)sc2cccc(Cl)c21
Cc1nc2c(C(=O)NCc3cccs3)cnn2c(C)c1Cc1ccc(F)cc1
Cc1ccc(OCC(=O)Nc2ccccc2Sc2ccc(Cl)cc2)c([N+](=O)[O-])n1
Cc1cc2oc(=O)cc(-c3ccccc3)c2c(C)c1-c1ccc(OC(F)(F)F)cc1
H-EHIPA-OH
O=C(NC1CCN(Cc2ccccc2)CC1)c1ccc(Oc2cc(Cl)cc(Cl)c2)o1
Cc1ccc(CNC(=O)C2(C(F)(F)F)C/C(=C\Cc3ccccc3)CCCO2)o1 (configuration not stated)
CCCC[C@@H]1C[C@H]1C(NC(=O)c1ccco1)c1ccc(C(=O)OC)cc1 (some centres not stated)
CCCN1CCC(=O)N(C(CSc2ccc(OC)cc2)Cc2ccccc2)CC1 (configuration not stated)
COc1ccc(C2/C=C\CN(C(=O)c3ccc(C)cc3)C(Cc3ccccc3)C(=O)N2Cc2ccc(F)cc2)cc1 (configuration not stated)
c1ccc2c(Nc3ccncc3)nc(-c3ccc4c(c3)OCO4)nc2c1
COc1ccc(-c2ccc(OC)c(C3C4C=CCC(C)C4C(=O)N3Cc3ccccc3)c2)cc1C (configuration not stated)
S=C(NCCc1ccccc1)NCc1ccccc1Cl
C=CCN(C(=O)c1cc(C)cc(C)c1)C1(C(=O)Nc2ccccc2)CCN(C(C)C)CC1
CCCCCOc1ccc(/C=C/C(=O)NCCc2nc3ccccc3[nH]2)cc1OC
O=C(O)C1CC=CC2CCN(C3CCCCC3)C(=O)C21 (configuration not stated)
CCOc1cc(-c2conc2N)cc(OCC)c1OCC
CC1(OC(=O)c2ccc(Cl)nc2)C(=O)Cc2cc(-c3ccsc3)ncc2C1=O (configuration not stated) 4.14% [at 17.5 µM]
O=C(O)CCc1nc2cc(Cl)ccc2n(Cc2ccccc2)c1=O
Cc1ccc(S(=O)(=O)c2nc(NCCCn3ccnc3)sc2Cl)cc1
COc1cccc2sc(N(CCCN(C)C)C(=O)C(c3ccccc3)c3ccccc3)nc12
CC(=O)OCCC(C)C
CN(C)CCOCCOc1ccc(Cl)c2ccccc12
COC(=O)CCc1ccccc1S(=O)(=O)N(CCC(=O)OC)Cc1ccccc1
CC(C)C(NS(=O)(=O)c1ccc(-c2ccc(Br)cc2)cc1)C(=O)O (configuration not stated)
CCn1c2ccccc2c2cc(NC(=O)Nc3ccc([N+](=O)[O-])cc3C)ccc21
COc1ccc(NC(=O)CSc2nnc(-c3ccccc3F)n2C2CC2)cc1S(N)(=O)=O
Cc1cc(C(=O)COc2ccccc2[N+](=O)[O-])c(C)n1-c1cccc(S(=O)(=O)N2CCOCC2)c1
Oc1ccc(-c2c(-c3ccccc3)nn3c(C(F)(F)F)cc(C(F)(F)F)nc23)cc1
CCCn1c(C)nc2c(NCCCCN(CC)CC)nc(C)nc21
COc1ccc(C2=Nn3c(nnc3-c3ccccc3O)SC2)cc1
O=C(Cc1coc2ccc3ccccc3c12)NCc1cccs1
O=C(CSC(=S)N1CCCCC1)c1c(F)cccc1F
O=c1c([N+](=O)[O-])cccn1Cc1ccc(F)cc1Cl
CCc1nnc(NC(=O)C2CC(=O)N(c3ccc4c(c3)OCCO4)C2)s1 (configuration not stated)
CCOC(=O)N1CCN(C(=O)c2ccccc2N(Cc2ccccc2)S(=O)(=O)c2ccc(OC)cc2)CC1
O=S(O)S(=O)(=O)O
COc1c(O)c2c(=O)cc(OC)c3c4c(OC)cc(=O)c5c(O)c(OC)c6c(c(c1C[C@@](C)(O)[C@H]6C(C)=O)c23)c54
NC(=O)C1(C(N)=O)OC1c1ccc(Cl)cc1Cl (configuration not stated)
C/C(=N/N1CCN(Cc2cccc3ccccc23)CC1)c1cccnc1
COc1ccc(N(C(=O)c2ccc(C)cc2)S(=O)(=O)c2cccs2)cc1
C[C@H]1CC[C@H](C(=O)O)N[C@@H]1c1ccc(C#Cc2ccccc2)cc1 7.47% [at 17.5 µM]
COc1ccc(-c2cn3ccc(C)cc3n2)cc1
CCN(CC)CCOCCOc1ccc(Cl)c2ccccc12
Cc1noc(C)c1-c1ccc2ncnc(NC(C)c3ccco3)c2c1 (configuration not stated)
Nc1ncnc2c1ncn2C1CC(O)C(CO)O1 (configuration not stated)
O=C(Nc1ccc2c(c1)OCO2)c1sc2cc(Cl)ccc2c1Cl
C/C(=N\NC(=O)c1ccc(C)cc1)C1C(=O)c2ccccc2C1=O
COc1ccccc1N1CCN(C(=O)c2ccc(Cl)c(S(=O)(=O)N3CCCC3)c2)CC1
CCOC(OCC)OCC
Cc1ccc(C)c2[nH]c(=O)c(CN(Cc3cccnc3)C(=S)NCc3ccco3)cc12
Cc1ccc(CNC(=O)C2(C(F)(F)F)C/C(=C\CCO)CCCO2)o1 (configuration not stated)
COc1cccc(NC(=O)CC2C(=O)NCCN2C(=S)Nc2ccc(F)cc2)c1 (configuration not stated)
Cc1ccc(SCC(CC(C)C)N2CCN(CCc3ccccc3)CCC2=O)cc1 (configuration not stated)
COC(=O)c1sc(=S)n(-c2ccc(Cl)cc2)c1C
COC(=O)c1ccc([C@@H](O)[C@H](C)C(=O)CC(=O)OC(C)(C)C)cc1
C[C@@H](O)[C@@H]1NC(=O)[C@H](CCCCN)NC(=O)[C@H](Cc2c[nH]c3ccccc23)NC(=O)[C@H](Cc2ccccc2)NC(=O)[C@H](Cc2ccccc2)NC(=O)[C@H](CC(N)=O)NC(=O)[C@H](CCCCN)NC(=O)[C@@H](NC(=O)[C@@H]2CCCN2)CSSC[C@@H](C(=O)N[C@@H](CCCCN)C(=O)O)NC(=O)[C@H](CO)NC(=O)[C@H](CO)NC(=O)[C@H](Cc2ccccc2)NC1=O (HELM PEPTIDE1{P.C.K.N.F.F.W.K.T.F.S.S.C.K}$PEPTIDE1,PEPTIDE1,2:R3-13:R3$$$V2.0)
Cc1ccccc1N1CCN(Cc2nc(Cc3ccccc3F)no2)CC1
O=c1cc(-c2ccc(O)cc2)oc2c(-c3cc(-c4cc(=O)c5c(O)cc(O)cc5o4)ccc3O)c(O)ccc12
O=C(CSc1nc(O)c(Cc2ccccc2)c(=O)[nH]1)Nc1nc2c(s1)CCCC2
CCOC(=O)C1=C(CN2CCc3ccccc32)NC(=O)NC1c1ccc(Cl)cc1 (configuration not stated)
C=CCOC(=O)C(=C)C
COc1ccc(-c2ccc(C3C4C=CCCC4(C)C(=O)N3Cc3ccccc3)c(F)c2)cc1OC (configuration not stated)
Cc1cccc(CNc2ccnc(-c3cccnc3)n2)c1
OCCC(O)CO (configuration not stated)
C/C=C/c1ccc(OCC(O)CN2CCCCCCC2)c(OC)c1 (configuration not stated)
Cc1ccc(N(C(=O)c2ccc(S(=O)(=O)N(C)C)cc2)C2C=CS(=O)(=O)C2)cc1 (configuration not stated)
CC[C@H](C)[C@H](NC(=O)[C@H](CCCNC(=N)N)NC(=O)[C@H](CCCNC(=N)N)NC(=O)[C@H](CC(C)C)NC(=O)[C@H](Cc1ccccc1)NC(=O)CNC(=O)CNC(=O)[C@@H](N)Cc1ccc(O)cc1)C(=O)N[C@@H](CCCNC(=N)N)C(=O)N1CCC[C@H]1C(=O)N[C@@H](CCCCN)C(=O)N[C@@H](CC(C)C)C(=O)N[C@@H](CCCCN)C(=O)N[C@@H](Cc1c[nH]c2ccccc12)C(=O)N[C@@H](CC(=O)O)C(=O)N[C@@H](CC(N)=O)C(=O)N[C@@H](CCC(N)=O)C(=O)O
CC(C)=CCC[C@]1(C)[C@@H](CC=C(C)C)C[C@@]2(CC=C(C)C)C(=O)[C@]1(C(=O)C(C)C)C(=O)C(CC=C(C)C)=C2O
COC(=O)C(CC(C)C)NS(=O)(=O)c1cc(Br)ccc1Br (configuration not stated)

Source: PubChem BioAssay AID2107 (National Center for Advancing Translational Sciences (NCATS), 2009)
